From PubChem BioAssay (NCATS)
Results filed as inconclusive are left out. Entries that show only a call come without a potency. Activity calls are given as the source filed them. The call rests on the fitted dose curve; in most records, active means well fitted inhibition curve with a large enough effect; inconclusive means small, poorly fitted or top-dose-only effect; inactive means flat fitted curve, though single readings scatter.

Test system: TAB165
Assay: qHTS profiling for inhibitors of Plasmodium falciparum proliferation (AID 504749); further: nearly all actives have a fitted effect of over 60% in size
Settings: P. falciparum in erythrocytes, SYBR Green DNA, 72 h; series mostly up to 28.7 µM
Summary of the method: (§1)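 Infected RBCs, 0.3% parasitemia/2.5% Hct final; cpd 72 h, 37 C, 5% CO2; lysis buffer with saponin/triton/SYBR Green I, o/n RT dark; FI 485/535; norm. to artemisinin (0.29 uM) and DMSO.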
Potency means the concentration at half of the fitted maximal effect.

| Compound | Potency |
| --- | --- |
| COc1cccc2c1C(=O)c1c(O)c3c(c(O)c1C2=O)C[C@@](O)(C(=O)CO)C[C@@H]3O[C@H]1C[C@H](N)[C@H](OC2CCCCO2)[C@H](C)O1 (some centres undefined) | 2240 nM (active) |
| CCCCCCCCCCCC(CC1OC(=O)C1CCCCCC)OC(=O)C(CC(C)C)NC=O (centres undefined) | 398 nM (active) |
| CCC(C(=O)O)C1CCC(C)C(C(C)C(O)C(C)C(=O)C(CC)C2OC3(C=CC(O)[C@@]4(CC[C@](C)(C5CC[C@@](O)(CC)C(C)O5)O4)O3)C(C)CC2C)O1 (some centres undefined) | 708 nM (active) |
| Nc1nc2c(c(=O)[nH]1)N(C=O)[C@H](CNc1ccc(C(=O)N[C@@H](CCC(=O)O)C(=O)O)cc1)CN2 | inactive |
| COc1ccc([C@@H]2CNC(=O)C2)cc1OC1CCCC1 | inactive |
| OCC(O)C(O)C(O)CO (centres undefined) | inactive |
| COc1ccc2c(c1OC)C(=O)OC2[C@H]1c2c(cc3c(c2OC)OCO3)CCN1C (some centres undefined) | inactive |

Test system: W2
Assay: as above
Settings: P. falciparum in erythrocytes, SYBR Green DNA, 72 h; series mostly up to 28.7 µM
Summary of the method: as §1

| Compound | Potency |
| --- | --- |
| COc1cccc2c1C(=O)c1c(O)c3c(c(O)c1C2=O)C[C@@](O)(C(=O)CO)C[C@@H]3O[C@H]1C[C@H](N)[C@H](OC2CCCCO2)[C@H](C)O1 (some centres undefined) | 601 nM (active) |
| CCCCCCCCCCCC(CC1OC(=O)C1CCCCCC)OC(=O)C(CC(C)C)NC=O (centres undefined) | 675 nM (active) |
| CCC(C(=O)O)C1CCC(C)C(C(C)C(O)C(C)C(=O)C(CC)C2OC3(C=CC(O)[C@@]4(CC[C@](C)(C5CC[C@@](O)(CC)C(C)O5)O4)O3)C(C)CC2C)O1 (some centres undefined) | 757 nM (active) |
| Nc1nc2c(c(=O)[nH]1)N(C=O)[C@H](CNc1ccc(C(=O)N[C@@H](CCC(=O)O)C(=O)O)cc1)CN2 | inactive |
| COc1ccc([C@@H]2CNC(=O)C2)cc1OC1CCCC1 | inactive |
| OCC(O)C(O)C(O)CO (centres undefined) | inactive |
| COc1ccc2c(c1OC)C(=O)OC2[C@H]1c2c(cc3c(c2OC)OCO3)CCN1C (some centres undefined) | inactive |
